CHX counter: Cycloheximide Counterscreen for Small Molecule Inhibitors of Shiga Toxin. cell reporter, cycloheximide protein synthesis inhibition counterscreen. max response, %. 300,000 compounds, 12% hits; in the data active means max response mostly above about 13%, no sharp cut-off; inactive means mostly below about 14%; further: read at 38.3 µM for the half of the compounds with a filed dose; 0% is about no effect
Giardia FBPA inh: qHTS Assay for Inhibitors of Fructose-1,6-bisphosphate Aldolase from Giardia Lamblia; A8B2U2; purified Giardia FBPA; Potency, µM (titrated, usually from 59.6 µM), for the others: at the highest dose activity, negative = inhibition, actives largely listed as inhibitors; 290,000 compounds, 0.71% hits; AID 2451, 2010; further: potency means the concentration at half of the fitted maximal effect; on the % scale 0 is the no-effect control and ±100 the full control effect; nearly all actives have a fitted effect of over 55% in size
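40 nM FBPA preincubated 10 min at RT with compound (up to 57.5 uM final), then substrate plus GAPDH/TPI/NAD/arsenate coupling and diaphorase/resazurin added. Fluorescence read after 20 min at RT, 525/598 nm.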
Shiga inhibitor: A qHTS for Small Molecule Inhibitors of Shiga Toxin. 290,000 compounds, 9.2% hits. inhibition, % at 38.7 µM. Vero cells, Shiga toxin protein synthesis inhibition reporter; in the data active means inhibition mostly above about 28%, no sharp cut-off; inactive means mostly below about 43%; further: 0% is about no effect
LmPK inhibitor: qHTS Assay for Inhibitors of Leishmania Mexicana Pyruvate Kinase (LmPK); Q27686; purified LmPK, Kinase-Glo ATP luminescence, 1 h; Potency, µM (highest dose often 57.5 µM), without a hit: at the top dose activity change, negative = inhibition, actives largely listed as inhibitors; 290,000 compounds, 0.37% hits; AID 1721, 2009; further: potency means the concentration at half of the fitted maximal effect; on the % scale 0 is the no-effect control and ±100 the full control effect
Target sequence (Q27686 whole entry, looked up): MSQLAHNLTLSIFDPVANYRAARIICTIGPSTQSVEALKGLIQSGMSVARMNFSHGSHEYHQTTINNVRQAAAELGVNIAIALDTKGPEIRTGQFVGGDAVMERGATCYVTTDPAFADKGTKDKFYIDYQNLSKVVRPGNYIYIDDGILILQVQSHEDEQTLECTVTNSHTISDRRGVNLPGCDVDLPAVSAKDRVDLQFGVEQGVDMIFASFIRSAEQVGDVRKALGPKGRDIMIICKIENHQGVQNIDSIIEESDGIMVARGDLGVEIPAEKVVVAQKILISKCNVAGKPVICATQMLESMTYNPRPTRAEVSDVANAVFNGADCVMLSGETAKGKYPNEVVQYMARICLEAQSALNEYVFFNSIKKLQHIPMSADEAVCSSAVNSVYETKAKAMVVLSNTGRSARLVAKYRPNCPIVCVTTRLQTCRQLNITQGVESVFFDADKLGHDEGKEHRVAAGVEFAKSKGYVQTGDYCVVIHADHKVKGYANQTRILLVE
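Pyruvate kinase activity monitored as ATP production (luciferase luminescence). Conditions: 0.1 nM enzyme, 0.5 mM PEP, 0.1 mM ADP, 1 h, RT; normalized against uninhibited and no-enzyme wells.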
Tb PYK inh: qHTS of Trypanosoma Brucei Inhibitors | pyruvate kinase (Trypanosoma brucei), Q57TT1 | TbPYK enzyme, Kinase-Glo Plus ATP luminescence, 45 min | Potency, µM (series often up to 76.8 µM), without a hit: top-dose activity, negative = inhibition, hits mostly inhibitors | 410,000 compounds, 0.12% hits; further: potency means the concentration at half of the fitted maximal effect; on the % scale 0 is the no-effect control and ±100 the full control effect; nearly all actives have a fitted effect of over 50% in size
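In this concentration-response screen, enzyme-free wells defined baseline while DMSO plates tracked drift. Each reaction combined TbPYK, substrate, compound and 130 uM ADP for 45 min at room temperature. Kinase-Glo Plus luminescence gave the signal.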
Sm TGR block: qHTS Assay for the Inhibitors of Schistosoma Mansoni Peroxiredoxins | Schistosoma mansoni thioredoxin glutathione reductase (TGR), Q962Y6 | purified TGR, DTNB reduction, TNB absorbance 405 nm | Potency, µM (top dose mostly 114 µM), inactives show at the highest dose activity change, negative = inhibition, hits mostly inhibitors | 360,000 compounds, 3% hits; further: potency means the concentration at half of the fitted maximal effect; on the % scale 0 is the no-effect control and ±100 the full control effect; nearly all actives have a fitted effect of over 60% in size
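TGR 20 nM + NADPH 100 uM (dispensed conc.), cpd preinc 15 min RT; start with NADPH (500 uM addition) then DTNB (15 mM addition). Kinetic TNB absorbance, 405 nm filter. Four-parameter Hill fit across titration.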
The depositor's hits bear a star; ? = inconclusive; . = no result shown; + = active, no number; [ ] = remark or other dose. The sample as a whole holds a higher share of hits than the screen did. Unless noted, the call rests on the fitted dose curve; in most records, active means well fitted curve in the direction sought with a large enough effect; inconclusive means small, poorly fitted or top-dose-only effect, or another doubt; inactive means no such curve, though single readings can be large; an effect the other way counts as inactive or inconclusive.

SMILES	CHX counter	Giardia FBPA inh	Shiga inhibitor	LmPK inhibitor	Tb PYK inh	Sm TGR block
O=C(CCc1ccc(O)c(O)c1)N/N=C/c1ccc2c(c1)OCO2	33*	.	25	?	-18%	11µM*
Cc1cccc(C(=O)Nc2c(C(=O)NCc3ccc(Cl)cc3)sc3nc(C)cc(C)c23)c1	.	.	.	.	6%	-2%
CC(C)(C)C1(O)CC(C(F)(F)F)=NN1C(=O)CCCc1ccccc1 (configuration not stated)	-2	0%	-8	0%	-1%	-8%
Brc1ccc(/C=N/Nc2ccc3ccccc3n2)cc1	55*	-9%	120*	-6%	1%	-15%
COc1ccc(S(=O)(=O)N(C)C[C@H]2Oc3ccc(NC(=O)Nc4ccc5c(c4)OCO5)cc3C(=O)N([C@H](C)CO)C[C@@H]2C)cc1	.	.	.	.	0%	.
COc1cc(C(=O)OCC(=O)c2cc(C)n(C)c2C)cc(OC)c1OC	1	-1%	14	13%	-20%	13%[11.4 µM]
CC(=O)Nc1ccc(S(=O)(=O)/N=C2\C(=O)c3ccccc3C([O-])=C2n2cc[n+](-c3ccccn3)c2)cc1	9	?	31	-6%	-6%	7.1µM*
CCOc1nc(Nc2ccccc2F)nc(OCC)n1	20*	-11%	10	-4%	1%	0%
O=C(CSc1nnc(-c2ccccc2)n1Cc1ccco1)Nc1ccc2c(c1)OCCO2	13	2%	48*	5%	1%	35µM*
CCOc1ccc(C(=O)OC2CC3CCC(C2)N3C)cc1 (configuration not stated)	22*	-7%	27	4%	2%	14%
COc1cc(O)oc1C=Nc1ccc(Cl)cc1Cl	28*	-9%	35*	4%	-4%	79µM*
COC(=O)c1c(NC(=O)/C=C/c2ccc(OC)cc2)sc2c1CCC2	.	.	.	.	3%	-2%
C=CCOc1ccc(C2C3=C(CCCC3=O)N(CC(=O)O)C3=C2C(=O)CCC3)cc1OCC	-2	-19%	-5	-3%	-10%	45µM*
C/C(=N\Nc1nc(N)cc(Cl)n1)c1ccc(F)cc1	41*	-19%	70*	-3%	1%	5%
CCN(CC(=O)Nc1ccc(Br)cc1)CC(=O)Nc1cc(C)on1	.	.	.	.	-7%	50µM*
Cc1ccc(-c2noc(-c3ccccc3Br)n2)cc1	35*	1%	65*	-13%	-5%	0%
c1ccc(C(c2ccccc2)N2CC[C@@]3(CCCNC3)C2)cc1	.	-1%	.	.	10%	.
N#C/C(C(=O)Oc1ccccc1)=C1\C=CC=CN1	44*	-4%	60*	-2%	5%	9%
CCn1nc(C(=O)Nc2cc(Cl)ccc2-n2cncn2)c2ccccc2c1=O	.	.	.	.	-3%	-33%
COc1cccc(NC(=O)CCN2C(=O)C3CC=CCC3C2=O)c1 (configuration not stated)	49*	.	73*	-5%	4%	-25%
Cc1ccc(CS(=O)(=O)c2ccc(C(=O)N3CCCCC3)cc2[N+](=O)[O-])cc1	20	0%	-15	-4%	-1%	18µM*
COc1ccc(NC2CC(=O)N(c3ccc(C(=O)O)cc3)C2=O)cc1 (configuration not stated)	7	-6%	4	0%	1%	-33%
Cc1ccc(/C=N/Nc2ccc(F)cc2)s1	23*	12%	68*	-6%	-6%	-33%
Cc1nn(-c2ccc(N3CCCC3)nn2)c(C)c1CCC(=O)NCc1ccc(OC(C)C)cc1	.	.	.	.	-3%	3%
Cn1nnnc1SCc1cccc(CSc2nnnn2C)n1	-5	-6%	14	1%	-5%	-5%
SMILES	CHX counter	Giardia FBPA inh	Shiga inhibitor	LmPK inhibitor	Tb PYK inh	Sm TGR block
Cc1ccc(-c2nc(N=Nc3ccc(O)cc3)n[nH]2)cc1	49*	-10%	105*	-2%	7%	1%
Cc1ccc(C2=NN3C(C2)c2ccccc2OC32C(=O)Nc3ccccc32)cc1 (configuration not stated)	42*	-13%	78*	-1%	-27%	0%
O=C(NCc1ccccn1)C1CCCCC1	-2	6%	-5	0%	-4%	-3%
O=C(c1ccc(COc2ccccc2Br)cc1)N1CCCCCC1	31*	-1%	60*	-2%	-3%	7%
Cc1ccc(-c2cc(C(=O)NCCCn3ccnc3)no2)cc1	26*	2%	50*	-11%	-1%	5%
O=C(Nc1ccc2oc(-c3cc(Br)ccc3Cl)nc2c1)c1ccc2ccccc2c1	.	.	.	.	-1%	-1%
O=[N+]([O-])C(=C1Nc2ccccc2N1)/C(Cl)=C(/Cl)Br	0	0%	-6	-3%	-17%	6.3µM*
O=C(O)CSc1nnc(-c2ccc3c(c2)OCO3)o1	-2	11%	50	-9%	0%	-1%
CC(C)C[C@H](NC(=O)[C@H](CC(C)C)NC(=O)[C@H](CCC(N)=O)NC(=O)[C@H](CO)NC(=O)[C@@H]1CCCN1C(=O)[C@H](CO)NC(=O)[C@H](CO)NC(=O)[C@@H](NC(=O)[C@H](Cc1cnc[nH]1)NC(=O)[C@H](CCC(=O)O)NC(=O)[C@H](Cc1ccc(O)cc1)NC(=O)[C@H](CCCCN)NC(=O)[C@H](CCC(N)=O)NC(=O)[C@H](Cc1ccc(O)cc1)NC(=O)[C@H](CC(=O)O)NC(=O)[C@@H](NC(=O)[C@@H]1CCCN1C(=O)[C@H](CC(=O)O)NC(=O)[C@H](CC(N)=O)NC(=O)[C@H](CC(=O)O)NC(=O)CNC(=O)[C@H](CC(=O)O)NC(=O)[C@@H]1CCCN1C(=O)[C@H](CCC(N)=O)NC(=O)[C@H](Cc1ccc(O)cc1)NC(=O)[C@H](C)NC(=O)[C@H](Cc1c[nH]c2ccccc12)NC(=O)[C@H](Cc1ccccc1)NC(=O)[C@@H](NC(=O)[C@@H](N)CO)[C@@H](C)O)[C@@H](C)O)[C@@H](C)O)C(=O)N[C@@H](C)C(=O)N1CCC[C@H]1C(=O)NCC(=O)N[C@@H](CC(=O)O)C(=O)N[C@@H](Cc1ccc(O)cc1)C(=O)O	-9	0%	-1	.	.	.
Cc1cccc(-c2noc(-c3ccc(Cl)cc3[N+](=O)[O-])n2)c1	42*	0%	82*	1%	-1%	8%
Cc1cc(OC(=O)N(C)C)nn1C(=O)N(C)C	-7	3%	-5	.	.	.
Cc1oc2cc3oc(=O)c(CCC(=O)NCCCN4CCOCC4)c(C)c3cc2c1C	+	-9%	27	2%	2%	-17%
Cc1ccccc1N/N=C1\CCCNC1=O	8	-16%	13	1%	-2%	?
COCCN(CC1CCCN(C2Cc3ccccc3C2)C1)C(=O)c1cccs1 (configuration not stated)	27*	-5%	29*	4%	-2%	?
O=C(O)c1ccccc1Nc1ccc([N+](=O)[O-])cc1	27*	11%	32	-21%	-10%	0%
O=P(OCC1CCCO1)(OCC1CCCO1)OCC1CCCO1 (configuration not stated)	.	.	.	.	-3%	.
O=C(N/N=C\c1cn[nH]c1-c1ccccc1)c1cccs1	40*	-6%	+	2%	-8%	2%
Cc1cc(NC2CCCC2)n2nc(C)c(-c3ccccc3)c2n1	29*	8%	38	5%	-18%	8%
N#Cc1c2n(c(=S)n(-c3ccccc3)c1=O)CCCCC2	14*	1%	-7	-3%	10%	1%
COCC(=O)Nc1c(C(=O)Nc2ccc3c(c2)OCCO3)oc2ccccc12	36*	-17%	93*	16%	4%	1%
O=C(/C=C/c1ccccc1)NCCC1=CCCCC1	38*	2%	40*	1%	-6%	-5%
